In the library only some 3.3% were active in any assay of this set; here they are far more common.
UHRF1 binding: UHRF1 methyl-DNA binding inhibition; Q96T88; UHRF1 binding to methylated oligo, TR-FRET; inhibition, % at 4.4 µM; actives 0.75% (n = 370,000); AID 687016; in the data active = inhibition above about 21%;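 also: UHRF1 SRA domain binding a hemimethylated CpG hairpin DNA probe; 0% = median of test compound wells and 100% = reference inhibitor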
MBD2 DNA inh: MBD2-methylated oligo binding inhibition | inhibition, % at 4.4 µM | actives 0.31% (n = 370,000) | TR-FRET, MBD2 binding to methylated oligonucleotide; in the data active = inhibition above about 13%
Target sequence (Q9UBB5 whole entry, looked up): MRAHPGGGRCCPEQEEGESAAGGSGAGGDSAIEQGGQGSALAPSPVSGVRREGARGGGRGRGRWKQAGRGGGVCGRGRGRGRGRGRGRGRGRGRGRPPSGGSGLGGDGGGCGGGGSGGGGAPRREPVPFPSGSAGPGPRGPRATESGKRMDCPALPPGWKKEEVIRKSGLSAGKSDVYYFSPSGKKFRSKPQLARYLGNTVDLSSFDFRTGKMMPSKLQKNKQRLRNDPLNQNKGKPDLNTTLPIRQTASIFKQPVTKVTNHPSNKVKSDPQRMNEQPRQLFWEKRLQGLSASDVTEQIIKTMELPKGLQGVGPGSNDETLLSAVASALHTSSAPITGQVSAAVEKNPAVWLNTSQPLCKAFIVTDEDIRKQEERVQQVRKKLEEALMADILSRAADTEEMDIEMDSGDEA
PRMT1 inh: blocks human protein arginine methyltransferase 1 | Q99873 | recombinant PRMT1, activity-based probe fluorescence polarization | inhibition, % at 2.79 µM | actives 1.3% (n = 370,000) | AID 652257;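 active = inhibition above about 21% made by adding two undisclosed values, limit read from the data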
PfM18AAP inh-1: PfM18AAP enzyme inhibition; AID 1822; inhibition, % at 7.35 µM; recombinant PfM18AAP, H-Glu-NHMec fluorogenic cleavage; actives 1.2% (n = 290,000);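 active = inhibition above the campaign mean inhibition over all tested compounds plus 3 SD, cut at about 28% in these data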;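 also: 0% = plate median of test compound wells and 100% = 2 mM ZnCl2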
PfG6PD inh: PfG6PD (Plasmodium falciparum) enzyme inhibition | PfGluPho enzyme, NADPH resazurin-diaphorase fluorescence | inhibition, % at 20 µM | actives 0.78% (n = 350,000) | AID 504690;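 active = inhibition reaching at least a set limit at 20 µM in the primary screen, cut at about 59% in these data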;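 also: 0% = DMSO wells with substrate and 100% = DMSO wells lacking glucose-6-phosphate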
PfM18AAP inh-2: PfM18AAP inhibition, confirmation; actives 28% (n = 2,400); recombinant PfM18AAP, H-Glu-NHMec fluorogenic cleavage; inhibition, % at 7.35 µM; shares compounds with PfM18AAP inh-1;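 active = mean inhibition over replicate wells above the hit cutoff set for the earlier primary screen, cut at about 29% in these data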;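 also: 0% = median of test compound wells and 100% = 2 mM ZnCl2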
CTSL1 confirm: counter-screen for PFM18AAP inhibitors: confirmation of human cathepsin L inhibitors. shares compounds with PfM18AAP inh-1. purified cathepsin L1, Z-Leu-Arg-MCA fluorescence. inhibition, % at 5.96 µM. 2,400 tested, under 10 active. AID 2178;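 active = average inhibition across replicates above the hit cutoff set in the earlier primary screen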;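 also: 0% = median of test compound wells and 100% = Z-Phe-Ala-diazomethylketone 1 µM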
Active calls of the source: *; nt = no result given.

SMILES	UHRF1 binding	MBD2 DNA inh	PRMT1 inh	PfM18AAP inh-1	PfG6PD inh	PfM18AAP inh-2	CTSL1 confirm
Cc1c(Cl)cccc1NC(=O)CSCC(N)=O	1.1	4.8	2.0	-8.4	0.2	nt	nt
COc1cc(Cl)c(C)cc1NC(=S)NN	-3.1	2.1	-0.5	31.9*	17.6	21.1	-6.1
O=C(COc1ccccc1)NCc1n[nH]c(=S)n1-c1ccccc1	-0.1	-3.3	6.1	41.7*	25.9	10.9	-1.8
O=C(CCC(=O)N1CCc2ccccc21)N1CCc2ccccc21	nt	nt	nt	-1.0	nt	nt	nt
N=c1c(S(=O)(=O)c2ccccc2)cc2c(=O)n3ccccc3nc2n1CCCN1CCOCC1	-4.3	-3.4	3.1	33.6*	5.3	-29.6	-4.3
COc1cc(C(c2c(C)[nH][nH]c2=O)c2c(C)[nH][nH]c2=O)cc(OC)c1OC	-11.0	-4.0	-0.7	34.9*	2.9	5.8	-1.5
COCCCN1C(=O)[C@H](CC(=O)NCC23CC4CC(CC(C4)C2)C3)[C@]2(C(=O)OC)CCCCC=C12	0.1	-1.6	-1.1	nt	nt	nt	nt
O=c1nc(/C=C/c2ccc(O)c(O)c2)oc2ccccc12	nt	nt	nt	63.5*	-32.2	55.8*	1.9
O=C(O)c1ccccc1N/N=C/C1=C(N2CCOCC2)C(=C\c2ccccc2)/CC1	4.3	-1.9	13.2	5.0	-11.2	nt	nt
COc1ccc(C(=O)/C=C2/Sc3cc4c(cc3N2C)OCO4)cc1	-1.5	-1.4	1.3	39.7*	31.0	-44.8	1.5
O=C(CN1C(=O)CC(c2ccco2)Sc2ccccc21)NCc1ccc2c(c1)OCO2 (stereo not drawn)	nt	nt	nt	-10.6	4.8	nt	nt
Cc1cccc(C(=O)NNC(=O)c2c(-c3ccccc3Cl)noc2C)c1O	3.0	5.8	3.8	39.5*	-6.3	-4.2	0.2
COC(=O)[C@]12C[C@H](CC(=O)NCC3CCCCC3)C(=O)N(Cc3cccc4ccccc34)C1=C[C@H](C(C)(C)C)O[C@@H]2C	9.9	1.2	5.1	nt	nt	nt	nt
O=C(CN1CCN(c2ccccc2F)CC1)c1ccc(O)c(O)c1	5.7	-3.9	16.7	59.8*	-15.3	37.1*	2.3
COc1cccc([C@@H]2NC(=O)C/C=C/[C@H](C)[C@H](c3cccc(OC)c3)NC(=O)C/C=C/[C@@H]2C)c1	16.8	4.1	-1.3	nt	nt	nt	nt
Cc1cccc(N2CCN(C(=O)C3CCN(S(=O)(=O)c4cccc5nsnc45)CC3)CC2C)c1 (stereo not drawn)	-0.6	5.0	-0.9	-1.4	-7.3	nt	nt
NC(=O)Nc1ccc(Cl)cc1	-2.1	-7.2	-3.7	-2.0	10.8	nt	nt
CC(/C=N/n1c(COc2ccccc2)n[nH]c1=S)=C\c1ccco1	0.7	1.9	19.1	23.8	38.9	nt	nt
Cc1c(Cl)cccc1NC(=S)NC1CC1	-0.4	-2.2	-0.7	0.2	9.1	nt	nt
Cc1ccc(COC(=O)CCCN=C2NS(=O)(=O)c3ccccc32)cc1	0.2	3.9	5.6	nt	3.6	nt	nt
O=S(=O)(NNc1nccc(C(F)(F)F)n1)c1cccc(Cl)c1Cl	3.6	4.7	11.7	55.8*	57.0	13.6	5.9
CC(=O)N1N=C(c2ccco2)CC1c1cccs1 (stereo not drawn)	-2.4	-4.7	-4.0	-14.0	3.8	nt	nt
CCCC1CCC2(CC1)CCC2OC(=S)Nc1ccccc1Cl (stereo not drawn)	-1.0	-1.9	0.5	nt	nt	nt	nt
Oc1ccc(Cl)cc1C=Nc1ccccc1Br	0.8	-7.8	-2.1	-9.6	-6.7	nt	nt
COC(=O)[C@@]12CCCCC3=C1N(CCC3)C(=O)[C@H]2CC(=O)N1CCN(C(=O)C2CC2)CC1	-2.6	0.5	-9.2	nt	nt	nt	nt
SMILES	UHRF1 binding	MBD2 DNA inh	PRMT1 inh	PfM18AAP inh-1	PfG6PD inh	PfM18AAP inh-2	CTSL1 confirm
Nn1c(Cc2cccc3ccccc23)n[nH]c1=S	3.2	1.5	2.9	32.3*	36.6	-5.3	1.7
CC1(C)Cc2c(c(N3CCOCC3)nc3sc4c(NN)ncnc4c23)CS1	-3.3	-3.4	-1.5	32.8*	11.6	-7.0	2.7
C/C(CCc1ccccc1)=N\NC(=O)c1ccccc1[N+](=O)[O-]	3.6	-0.3	-0.2	5.4	0.3	nt	nt
Nc1ccccc1N=Nc1ccccc1N	7.5	-0.5	4.2	40.6*	13.9	6.0	2.2
COc1ccc(NC(=O)NNC(=O)CCc2ccc(O)c(O)c2)cc1OC	1.7	2.9	23.4*	81.8*	5.1	61.5*	-2.5
Cc1c(/C=C/C(=O)c2ccccc2)cnn1C	-3.0	0.3	-2.2	4.7	9.4	nt	nt
CNC(=S)NNc1nc(C)cc(C)n1	1.9	5.8	7.3	68.1*	15.6	48.1*	-0.4
CN(CC(=O)Nc1c(Cl)cccc1Cl)C(=O)CNC(=O)c1ccc2c(c1)OCO2	-0.8	1.1	-0.7	nt	-21.8	nt	nt
COc1cc(/C=N/Nc2ccc(C(=O)O)cc2)ccc1O	15.3	4.1	9.6	50.5*	9.3	22.0	3.2
COC(=O)C1=C(C(=O)c2ccc(C)cc2)C(c2ccc(O)c(OC)c2)n2nnnc2N1 (stereo not drawn)	2.9	2.2	4.3	60.2*	10.9	-26.0	-4.0
COC(=O)C1=C(C(=O)c2ccc(C)cc2)C(c2ccc(OC)c(OC)c2)n2nnnc2N1 (stereo not drawn)	4.3	1.2	1.4	46.6*	-3.2	-32.0	1.9
CCOc1ccc(N2C(=O)CC(Sc3nc(C)cc(C)n3)C2=O)cc1 (stereo not drawn)	-2.5	2.3	2.4	7.2	-10.8	nt	nt
O=C(CN1CCc2onc(-c3ccc(-n4cc(-c5ccccc5)nn4)cc3)c2C1=O)N1CCOCC1	0.4	2.6	14.8	nt	nt	nt	nt
C[C@H](O)[C@@H]1C(=O)N2CCc3c([nH]c4c(-c5ccccc5)cccc34)[C@@H]2C[C@@H]1N(C)C(=O)Nc1ccccc1	-1.0	-0.3	-0.4	nt	nt	nt	nt
COc1cc(/C=C/C(=O)CC(=O)/C=C/c2ccc(O)c(OC)c2)ccc1O	0.2	1.3	nt	35.2*	-5.0	-4.2	-2.0
O=[N+]([O-])c1cc(Br)c(O)c(/C=N/Nc2nnnn2-c2cccc3ccccc23)c1	-1.5	4.6	5.2	38.4*	-14.9	-4.7	-6.7
Cc1cc2nc(-c3ccco3)c(Cc3cccc(Cl)c3)n2c(C)c1Br	5.7	1.4	20.4	nt	nt	nt	nt
COc1ccc(/C=N/NS(=O)(=O)c2ccc(F)cc2)cc1COc1cc(F)ccc1[N+](=O)[O-]	-2.7	-0.2	2.3	65.4*	-18.5	-44.1	3.6
CSCCC(NC(=O)c1ccccc1Cl)C(=O)N1CCCC(C)C1 (stereo not drawn)	2.0	-3.3	4.3	nt	-0.8	nt	nt
CCCS(=O)(=O)NC(=O)C1(C)CCCN(C(=O)c2oc3ccccc3c2C)C1 (stereo not drawn)	-1.2	-0.9	2.0	nt	nt	nt	nt
CCCCn1c(O)c(/C=C2\C=Nc3ccccc32)c(=O)[nH]c1=O	-7.0	-8.3	17.6	39.7*	6.9	12.9	1.9
CC1(C)CC(=O)C/C(=N\NC(=S)NCc2ccccc2)C1	-3.6	-6.9	1.0	43.4*	15.5	37.7*	2.2

Screens (PubChem)
